# HSV augment: increases HSV replication in cells | HSV replication augmentation in cells, fold increase | maximum fold increase | 220,000 tested, 0.005% active; in the data active means maximum fold increase above about 1.5; inconclusive means no clear call, values can overlap the other calls; tested in PC3 cells
# EP2 modulator: modulates human prostaglandin E2 receptor EP2 signaling; P43116; EP2-expressing cells, cAMP HTRF FRET, PGE2 co-stimulation; induction, % at 25 µM; 260,000 tested, 0.83% active; AID 940;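 active means compounds whose cAMP rise, as percent of the full-agonist control response, exceeds 60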;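 further: rat C6 glioma line stably carrying human EP2 under a CMV promoter; the protocol text gives 20 µM as final concentration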
# NCF1 inh: inhibitors of human p47phox binding; P14598; p47phox/p22phox peptide binding, fluorescence polarization, 2 h; inhibition, % at 24.7 µM; 220,000 tested, 0.53% active; AID 1274;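 active means inhibition above about 30%, limit read from the data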
# Furin inh: inhibitors of human furin | P09958 | purified furin, fluorogenic substrate cleavage | inhibition, % at 20 µM or 30 µM | 220,000 tested, 0.061% active; in the data active means inhibition above about 25%
# Target sequence (P09958 108-714 limits assumed): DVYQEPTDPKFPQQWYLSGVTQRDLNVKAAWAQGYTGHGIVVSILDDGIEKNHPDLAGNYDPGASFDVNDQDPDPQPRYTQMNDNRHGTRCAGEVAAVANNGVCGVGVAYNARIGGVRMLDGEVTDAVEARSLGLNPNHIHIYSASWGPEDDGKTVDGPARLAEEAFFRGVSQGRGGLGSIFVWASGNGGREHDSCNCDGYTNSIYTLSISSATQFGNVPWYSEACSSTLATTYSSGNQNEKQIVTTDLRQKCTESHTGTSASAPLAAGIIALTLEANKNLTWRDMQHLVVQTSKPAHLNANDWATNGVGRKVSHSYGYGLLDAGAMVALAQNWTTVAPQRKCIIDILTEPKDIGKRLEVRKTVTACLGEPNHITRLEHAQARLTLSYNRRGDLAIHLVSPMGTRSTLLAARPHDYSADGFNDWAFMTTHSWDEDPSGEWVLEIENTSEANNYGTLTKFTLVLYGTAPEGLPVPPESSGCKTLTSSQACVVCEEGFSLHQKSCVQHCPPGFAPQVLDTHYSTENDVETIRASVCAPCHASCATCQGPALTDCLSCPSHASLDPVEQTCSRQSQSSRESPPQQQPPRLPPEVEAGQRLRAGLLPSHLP
# Wee1 degr inh: inhibitors of human Wee1 degradation; AID 1321; reporter increase, % at 5 µM; HeLa Luc-Wee1K328M stability, luciferase luminescence; 100% = proteasome inhibitor MG132 effect; 220,000 tested, 1.2% active; P30291;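 active means activation above the mean of all tested compounds plus 3 SD, set per screening run, cut at about 8.8% in these data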;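 further: cells exposed to compound for 20 h before luminescence read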
# PGE2 EP2 inh: inhibitors of human EP2 prostaglandin E2 receptor. P43116. C6 glioma cells expressing human EP2, cAMP TR-FRET; cells stimulated with saturating PGE2. inhibition, % at 25 µM. 260,000 tested, 0.52% active;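 active means percent inhibition above 40 after rounding to a whole number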;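 further: rat C6 glioma host cells with rolipram phosphodiesterase inhibitor present; the protocol text gives 20 µM as final concentration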
# EP2 confirm: EP2 receptor cAMP induction, counter-screens negative; AID 1080; shares compounds with EP2 modulator; C6 glioma EP2 cells, cAMP HTRF induction; plus low (about EC15) PGE2 agonist; calls only at 20 µM (by protocol); 1,300 tested, 47% active;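 active means cAMP induction above 50% in the main assay while under 30% in all four parallel counter assays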;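 further: rat C6 glioma cells stably expressing human EP2 receptor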
# Numbers stand for hits; - = inactive; ? = inconclusive; . = not tested or not shown; + = active, no number. The list is not random: actives were taken first. Their share in the collection is about 2.8%.
SMILES,HSV augment,EP2 modulator,NCF1 inh,Furin inh,Wee1 degr inh,PGE2 EP2 inh,EP2 confirm
COc1ccc(/C=C(\C#N)C(N)=O)cc1OC,.,76.5,.,.,.,-,-
O=C(Nc1cc(S(=O)(=O)Nc2ccc(Cl)cc2)ccc1N1CCCCC1)c1ccc(F)cc1Cl,-,75.6,-,-,-,-,+
Cc1ccc(Oc2nc(-c3ccccc3)ncc2S(C)(=O)=O)cc1,-,74.9,-,-,-,-,-
CCC(=O)N(CCCN(CC)CC)c1nc(-c2ccc(OC)cc2)cs1,.,-,.,.,.,-,.
Cc1cccnc1N(C(=O)Nc1cccc(Cl)c1)C1=NCC(C)(C)S1,-,70.2,-,-,-,-,+
COc1ccc(C2=Nn3c(nnc3-c3ccccc3)SC2)cc1OC,-,70,-,-,-,-,-
CC1(C)Oc2ccc(C(=O)N3CCOCC3)cc2N(CC(=O)N2CCOCC2)C1=O,-,73.7,-,-,-,-,-
COc1ccc(NC(=S)N(CCO)Cc2cc3cc(OC)c(OC)cc3[nH]c2=O)cc1,.,-,.,.,.,-,.
O=C(Nc1ccccc1N1CCN(c2ccccc2)CC1)C12CC3CC(CC(C3)C1)C2,-,68.2,-,-,-,-,-
O=C(Nc1ccccc1)C1=C[C@@H](c2ccccc2)C[C@@H](OCc2ccc(CO)cc2)O1,-,-,-,-,-,-,.
CC(=O)OC[C@@]1(O)C[C@@]23CCC4c5ccoc5CC[C@]4(C)C2CC[C@@H]1C3 (some centres undefined),.,68.5,.,.,.,-,-
COc1ccc(C2=Nn3c(nnc3C3CCCCC3)SC2)cc1OC,-,77,-,-,-,-,+
C=CCc1cccc(/C=N/c2nc3ccccc3n2CC)c1O,-,84,-,-,-,-,-
COc1cc(CN2CCC(C(=O)N3CCN(c4ccccc4F)CC3)CC2)cc(OC)c1OC,-,78.7,-,-,-,-,-
Cn1c(=O)c2c([nH]c(=S)n2Cc2ccc(Cl)cc2Cl)n(C)c1=O,.,-,.,.,.,-,.
C/C(=C\c1ccc(C(=O)O)cc1)c1ccc2c(c1)C(C)(C)CCC2(C)C,.,-,.,.,.,-,+
Cc1cccnc1N(C(=O)Nc1ccccc1)C1=NCC(C)(C)S1,-,86.4,-,-,-,-,+
CCn1c2ccc(Cl)cc2c2nc3ccccc3nc21,-,-,-,-,-,-,+
CCOC(=O)Cc1csc(NC(=O)c2cc(=O)c3ccccc3o2)n1,-,84,-,-,-,-,+
COc1cc(CC(=O)N2C3CCC2CC(O)(c2ccco2)C3)cc(OC)c1OC (centres undefined),.,-,.,.,.,.,.
O=C(CNCc1ccccc1Cl)Nc1ccccc1N1CCCCC1,-,75.3,-,-,-,-,+
CCc1n[nH]c(=S)n1/N=C/c1cc(Br)c(O)c(OC)c1,-,-,-,-,-,-,.
Cc1cc2cc(CN(C(=O)C3CCC3)C3CCCCC3)c3nnnn3c2cc1C,.,-,.,.,.,-,.
COc1ccc(OC)c(N(CC(=O)NCC2CCCO2)S(=O)(=O)c2ccc(C)cc2)c1 (centres undefined),.,-,.,.,.,-,.
O=C1c2cccc3cccc(c23)C(=O)N1CCN1CCN(C(=S)Nc2ccccc2)CC1,-,-,-,-,-,-,.
SMILES,HSV augment,EP2 modulator,NCF1 inh,Furin inh,Wee1 degr inh,PGE2 EP2 inh,EP2 confirm
c1ccc(-c2n[nH]nc2-c2ccccc2)cc1,-,66.4,-,-,-,-,+
CCN(CC)c1nc(C)nc2c1sc(=S)n2C,-,-,-,-,-,-,.
c1ccc(C2Nc3ccccc3Oc3ccccc32)cc1 (centres undefined),-,81.1,-,-,-,-,-
COc1cccc2[nH]c3c(N4CCc5ccccc5C4)ncnc3c12,-,-,-,-,-,-,.
COc1ccc(-c2cc(C(F)(F)F)nc(SCC(=O)N3CCCCCC3)n2)cc1,.,-,.,.,.,-,.
O=c1[nH]c2cc3c(cc2cc1CN(CCO)C(=S)NCCCN1CCOCC1)OCO3,.,-,.,.,.,-,.
Cc1nc2ccccn2c1C(=O)CSc1ccc(Cl)cc1Cl,-,69.6,-,-,-,-,-
Cc1ccc(C)c(OCC(=O)N/N=C/c2ccsc2)c1,-,-,-,-,-,-,.
COC(=O)C(Cc1c[nH]c2ccccc12)NC(=O)c1cccs1 (centres undefined),-,-,-,-,-,-,.
COC1(C)CC2C(CC1OC(=O)c1cc([N+](=O)[O-])cc([N+](=O)[O-])c1)C2(C)C (centres undefined),-,72,-,-,-,-,+
C[C@H](CN(C)C)C(=O)c1ccccc1C(=O)O,.,-,.,.,.,-,-
O=C(Nc1ccccc1N1CCN(c2ccccc2)CC1)c1ccccc1F,-,-,-,-,-,-,.
COc1ccc(-c2nnc3n2N=C(C)CS3)cc1OC,-,-,-,-,-,-,.
CCn1c(=O)c(C(=O)NCCN2CCNCC2)c(O)c2ccccc21,.,-,.,.,.,-,.
C=CCn1c(SCc2cc(=O)n3ccsc3n2)nc2scc(C3CC3)c2c1=O,-,.,.,.,.,-,.
Cc1ccc(C(=O)OCC(=O)Nc2ccccc2Sc2ccccc2)cc1C,-,68.5,-,-,-,-,+
O=C(Nc1ccccc1Cl)N1CCSc2ccccc21,-,77.3,-,-,-,-,+
Cc1ccc(NC(=O)CCN2CC(C)CC(C)C2)cc1C (centres undefined),.,-,.,.,.,-,.
CC(/C=C1\SC(=S)N(C(C(=O)O)C(C)C)C1=O)=C\c1ccccc1 (centres undefined),-,61.3,-,-,-,-,+
COc1ccc(NC(=O)c2ccc(-c3cccc(Cl)c3)o2)c(OC)c1,.,-,.,.,.,-,.
Cn1c(SCC(=O)Nc2ccccc2Cl)nnc1-c1ccncc1,.,-,.,.,.,-,.
CCCCNc1nc2c(S(=O)(=O)c3ccccc3)nnn2c2ccccc12,-,68.8,-,-,-,-,-
CCOC(=O)c1nn(-c2cccc(C)c2)c2nc(-c3ccccc3)c(C#N)c(=O)n12,-,-,-,-,-,-,.
O=C(COc1ccc(Cl)cc1Cl)Nc1ccc(S(=O)(=O)N2CCOCC2)cc1,.,-,.,.,.,-,.
CCOC(=O)CSc1ncc(OC)c(Sc2ccc(Cl)cc2)n1,-,-,-,-,-,-,.
O=C(N1CCC(Nc2nc(C(F)(F)F)cc(=O)[nH]2)CC1)C1(c2ccccc2)CC1,.,-,.,.,.,-,.
CN(C)C(=O)CSc1nc(-c2ccccc2)nc2c1CCCC2,-,-,-,-,-,-,.
CCn1c(SCC(=O)Nc2ccccc2F)nnc1-c1cccs1,.,-,.,.,.,-,.
CCOC(=O)CC(=O)CSc1nc(-c2ccc3c(c2)OCO3)cc(C(F)(F)F)c1C#N,?,68,-,-,-,-,-
CC(=O)Nc1ccc(-c2cn3c(C)c(C)nnc3n2)cc1,.,-,.,.,.,-,.

# Assay outcomes (PubChem BioAssay)
